Screening results from PubChem BioAssay.
In the library only some 2.3% were active in any assay of this set; here they are far more common.
MCL1 BIM primary – MCL1-BIM-BH3 interaction inhibition (human). GST-MCL1 / FITC-Bim-BH3 fluorescence polarization. inhibition, % at 10.9 µM. hit rate 0.68% among 320,000. AID 2057;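 active = inhibition above the mean inhibition of all tested compounds plus 3 SD, set per campaign, cut at about 40% in these data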;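 note: higher means more loss of mP so more displacement of Bim peptide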
Mcl1 Noxa PPI – Mcl-1/Noxa interaction inhibition. Q07820. TR-FRET Mcl-1/Noxa peptide binding, 2 h. inhibition, % at 21.7 µM. hit rate 1.5% among 220,000. AID 1022;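 active = compounds that cut the protein-peptide binding signal by more than 50% relative to plate controls in a single-dose test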;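 note: His-tagged Mcl-1 with rhodamine Noxa BH3 peptide and terbium anti-His antibody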
BCLXL inh – inhibitors of human Bcl-xL; Q07817; GST-Bcl-xL / FITC-Bim BH3 peptide fluorescence polarization; inhibition, % at 10.9 µM; hit rate 0.7% among 320,000;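 active = inhibition above the mean of all tested compounds plus 3 SD, cutoff set per campaign, cut at about 30% in these data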;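 note: inhibitors lower millipolarization by displacing the labeled peptide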
Target sequence (Q07817 whole entry, looked up): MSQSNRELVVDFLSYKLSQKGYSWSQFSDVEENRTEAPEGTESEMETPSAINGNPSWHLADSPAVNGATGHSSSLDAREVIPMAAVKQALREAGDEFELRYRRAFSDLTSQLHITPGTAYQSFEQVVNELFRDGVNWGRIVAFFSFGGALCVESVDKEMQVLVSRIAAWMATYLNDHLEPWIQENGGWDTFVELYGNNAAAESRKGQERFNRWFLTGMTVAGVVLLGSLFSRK
Mcl1-Bid inh – Mcl-1/Bid interaction inhibition; inhibition, % at 21.7 µM; hit rate 0.97% among 220,000; AID 1021; Q07820; TR-FRET Mcl-1/Bid-Dy647 peptide binding, 1536-well;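 active = compounds that cut the binding signal by more than half at the single screening dose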;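 note: His-tagged Mcl-1 with europium anti-His antibody binding Bid BH3 peptide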
Bim-Mcl-1 – human Bim-Mcl-1 interaction inhibition. hit rate 0.1% among 190,000. Bead-based flow cytometry, Bim peptide-Mcl-1 binding. inhibition, % at 10 µM. Q07820; in the data active = inhibition above about 40%
GLD-1 RNA inh – GLD-1-TGE RNA interaction inhibition (C. elegans) | AID 2280 | inhibition, % at 5.96 µM | purified GLD-1 + fluorescein TGE RNA, fluorescence polarization | hit rate 0.44% among 320,000 | Q17339;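 active = percent inhibition above a per-plate cutoff, the plate mean of test compounds plus 3 SD, cut at about 30% in these data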
Target sequence (Q17339 whole entry, looked up): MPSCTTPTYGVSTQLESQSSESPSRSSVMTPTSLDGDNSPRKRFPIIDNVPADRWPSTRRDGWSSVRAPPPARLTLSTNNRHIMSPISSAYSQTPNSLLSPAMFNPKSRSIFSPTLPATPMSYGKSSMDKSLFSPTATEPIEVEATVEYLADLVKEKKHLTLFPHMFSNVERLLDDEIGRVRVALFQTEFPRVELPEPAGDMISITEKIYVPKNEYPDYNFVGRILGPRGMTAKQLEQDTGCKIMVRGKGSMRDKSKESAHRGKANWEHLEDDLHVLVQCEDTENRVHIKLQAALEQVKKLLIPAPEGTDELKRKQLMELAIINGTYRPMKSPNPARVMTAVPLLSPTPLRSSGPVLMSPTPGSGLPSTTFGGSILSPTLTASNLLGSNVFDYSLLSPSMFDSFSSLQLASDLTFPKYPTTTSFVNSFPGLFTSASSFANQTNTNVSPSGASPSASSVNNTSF
BCLXL inh confirm – counter-screen for MCL1 inhibitors: confirmation of human Bcl-xL inhibitors; GST-Bcl-xL / FITC-Bim BH3 peptide FP binding; shares compounds with MCL1 BIM primary; hit rate 54% among 1,700; inhibition, % at 10.9 µM;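 active = inhibition above a cutoff equal to the mean inhibition of all tested compounds plus 3 SD, cut at about 30% in these data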
MCL1 inh confirm – confirmation of human MCL1 and BIM-BH3 interaction inhibitors; inhibition, % at 10.9 µM; shares compounds with MCL1 BIM primary; GST-MCL1 / FITC-Bim-BH3 fluorescence polarization; hit rate 61% among 1,700;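 active = inhibition above the average of all tested compounds plus 3 SD, cut at about 40% in these data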
Each line names hits and unclear results; the compound was inactive in the other large screens (follow-up assays come after a bar, where shown).

Nc1c(C(=O)N/N=C/c2cccnc2)oc2nc(-c3ccco3)cc(-c3ccco3)c12	MCL1 BIM primary 61, BCLXL inh 68 (no result: Bim-Mcl-1) | BCLXL inh confirm inactive | MCL1 inh confirm inactive
N#Cc1c(SCC(=O)Nc2nc3ccccc3s2)sc2c(O)cc(=O)[nH]c12	MCL1 BIM primary 57, BCLXL inh 31 (no result: Mcl1 Noxa PPI, Mcl1-Bid inh, Bim-Mcl-1) | BCLXL inh confirm inactive | MCL1 inh confirm 72
COc1ccc(/C=C/C(=O)c2ccc(OC)cc2OC)c(OC)c1	none
COc1cc(NC(C)C(=O)N2CC(C)OC(C)C2)cc(OC)c1 (stereo unspecified)	MCL1 BIM primary 82, BCLXL inh 72 | BCLXL inh confirm inactive | MCL1 inh confirm inactive
COc1ccccc1N(C(=O)c1ccco1)C(C(=O)NC1CCCC1)c1ccncc1 (stereo unspecified)	none (no result: Mcl1 Noxa PPI, Mcl1-Bid inh, Bim-Mcl-1)
CCc1n[nH]c(=S)n1/N=C/c1cc(OC)cc([N+](=O)[O-])c1O	MCL1 BIM primary 60, Mcl1 Noxa PPI 78 | BCLXL inh confirm inactive | MCL1 inh confirm 68
C=CCOc1ccc(C2C(C(=O)c3cccs3)=C(O)C(=O)N2c2nnc(C)s2)cc1 (stereo unspecified)	MCL1 BIM primary 100, BCLXL inh 100, GLD-1 RNA inh 74 (no result: Mcl1 Noxa PPI, Mcl1-Bid inh, Bim-Mcl-1) | BCLXL inh confirm 90 | MCL1 inh confirm 115
O=S(=O)(O)c1cccc2c(N=Nc3ccc(O)c4ncccc34)cccc12	MCL1 BIM primary 72 (no result: Mcl1 Noxa PPI, Mcl1-Bid inh, Bim-Mcl-1) | BCLXL inh confirm 34 | MCL1 inh confirm 82
Cc1cc(C2(O)C(=O)Nc3ccccc32)ccc1F (stereo unspecified)	MCL1 BIM primary 79 (no result: Mcl1 Noxa PPI, Mcl1-Bid inh, Bim-Mcl-1) | BCLXL inh confirm inactive | MCL1 inh confirm inactive
O=C(COC(=O)c1ccc(O)cc1O)Nc1cc(-c2ccccc2)nn1-c1ccccc1	none (no result: Mcl1 Noxa PPI, Mcl1-Bid inh, Bim-Mcl-1)
c1ccc(N2CCN(c3nc4ccccc4n4nnnc34)CC2)cc1	MCL1 BIM primary 59, BCLXL inh 51 | BCLXL inh confirm 38 | MCL1 inh confirm inactive
COc1cccc2c(=O)c(SC(F)(F)C(F)C(F)(F)F)c(C)[nH]c12 (stereo unspecified)	none
N#CCc1cnc2ccccc2n1	MCL1 BIM primary 76, BCLXL inh 82, GLD-1 RNA inh 60 (no result: Bim-Mcl-1) | BCLXL inh confirm inactive | MCL1 inh confirm inactive
COc1cc(/C=C(\C#N)C(=O)NCC2CCCO2)c([N+](=O)[O-])cc1OC (stereo unspecified)	none
Cc1cc(C)n2nc(SCC(=O)N3CCN(c4ccccc4)CC3)nc2n1	none (no result: MCL1 BIM primary, Mcl1 Noxa PPI, BCLXL inh, Mcl1-Bid inh, Bim-Mcl-1)
N#CC12C(N)=NC3(OCCO3)C1(C#N)C1=C(CCC1)NC2c1ccccc1 (stereo unspecified)	MCL1 BIM primary 64, BCLXL inh 35, GLD-1 RNA inh 63 | BCLXL inh confirm inactive | MCL1 inh confirm inactive
O=C(CN1C(=O)/C(=C/c2ccco2)SC1=S)Nc1ccc(O)c(C(=O)O)c1	MCL1 BIM primary 58, BCLXL inh 34 (no result: Mcl1 Noxa PPI, Mcl1-Bid inh, Bim-Mcl-1) | BCLXL inh confirm inactive | MCL1 inh confirm 47
CNC(=O)NC(=O)CN1C(=O)NC2(CCOc3ccccc32)C1=O (stereo unspecified)	none (no result: Mcl1 Noxa PPI, Mcl1-Bid inh, Bim-Mcl-1)
NN1C(=O)/C(=C\c2ccco2)SC1=S	MCL1 BIM primary 55 (no result: Bim-Mcl-1) | BCLXL inh confirm inactive | MCL1 inh confirm inactive
CC(C)c1cc(Nc2cccc(O)c2)cc(C(C)C)c1O	MCL1 BIM primary 146, BCLXL inh 140, GLD-1 RNA inh 148 (no result: Mcl1 Noxa PPI, Mcl1-Bid inh, Bim-Mcl-1) | BCLXL inh confirm inactive | MCL1 inh confirm inactive
O=C(Oc1ccc2c(c1)O/C(=C\c1ccncc1)C2=O)c1cccs1	MCL1 BIM primary 82, BCLXL inh 78, GLD-1 RNA inh 84 (no result: Bim-Mcl-1) | BCLXL inh confirm 34 | MCL1 inh confirm 46
CCOc1cccc(C2C(C(=O)c3ccc(C)o3)=C(O)C(=O)N2Cc2ccncc2)c1 (stereo unspecified)	none
COc1cc(C2NC(=O)N(C)C(C)=C2C(=O)OCc2ccccc2)cc(Br)c1O (stereo unspecified)	none (no result: Mcl1 Noxa PPI, Mcl1-Bid inh, Bim-Mcl-1)
N#Cc1c(SCC(=O)Nc2nccs2)sc2c(O)cc(=O)[nH]c12	MCL1 BIM primary 50 (no result: Mcl1 Noxa PPI, Mcl1-Bid inh, Bim-Mcl-1) | BCLXL inh confirm inactive | MCL1 inh confirm inactive
C=CC[C@H](CC(=O)N(CCO)Cc1ccccc1)C(=O)N[C@@H](COC(=O)[C@@H](CC=C)Cc1ccc(F)cc1)Cc1c[nH]c2ccccc12	none (no result: MCL1 BIM primary, Mcl1 Noxa PPI, BCLXL inh, Mcl1-Bid inh, Bim-Mcl-1)
Cc1ccc(N2C(=O)[C@@H]3[C@H](C2=O)C2c4ccccc4C=CN2[C@@H]3C(=O)c2ccco2)c(C)c1 (stereo partly specified)	MCL1 BIM primary 63, BCLXL inh 73, GLD-1 RNA inh 62 (no result: Mcl1 Noxa PPI, Mcl1-Bid inh, Bim-Mcl-1) | BCLXL inh confirm 44 | MCL1 inh confirm 59
COc1cccc(C(=O)NCc2ccc3c(c2)cc(C)n3C)c1	none
CC1(C)Cc2c(sc3ncn(N)c(=N)c23)CO1	none
Cc1ccc2nc(-c3ccc(NC(=O)CCS(=O)(=O)c4ccccc4)cc3)sc2c1	none
COc1ccc(NC(=O)CSc2nccn2Cc2ccccc2)c(OC)c1	none (no result: Mcl1 Noxa PPI, Mcl1-Bid inh, Bim-Mcl-1)
COc1ccc(NC(=O)c2cc(S(=O)(=O)N3CCCC3)c[nH]2)cc1	MCL1 BIM primary 108 (no result: Mcl1 Noxa PPI, Mcl1-Bid inh, Bim-Mcl-1) | BCLXL inh confirm inactive | MCL1 inh confirm inactive
COc1ccc(S(=O)(=O)Nc2cc(SCC(=O)O)c(O)c3ccccc23)cc1	none (no result: MCL1 BIM primary, Mcl1 Noxa PPI, Mcl1-Bid inh, Bim-Mcl-1) | BCLXL inh confirm inactive
O=C(CCc1nnc2n(Cc3ccccc3)c(=O)c3ccccc3n12)NCCN1CCOCC1	none (no result: Mcl1 Noxa PPI, Mcl1-Bid inh, Bim-Mcl-1)
COc1ccc(-n2nnnc2CNC(=O)C2CC(=O)N(c3ccc(Cl)cc3)C2)cc1 (stereo unspecified)	none (no result: Mcl1 Noxa PPI, Mcl1-Bid inh, Bim-Mcl-1)
Cc1ccc(-c2csc3ncn(CC#N)c(=O)c23)cc1C	MCL1 BIM primary 59 (no result: Mcl1 Noxa PPI, Mcl1-Bid inh, Bim-Mcl-1) | BCLXL inh confirm inactive | MCL1 inh confirm 41
CCN1CCc2c(sc(NC(=O)Nc3ccc(Cl)c(Cl)c3)c2C(N)=O)C1	MCL1 BIM primary 87, BCLXL inh 40 | BCLXL inh confirm 54 | MCL1 inh confirm 56
COc1cccc(CC(=O)NC2CCCN(Cc3ccccc3F)C2)c1 (stereo unspecified)	none (no result: Mcl1 Noxa PPI, Mcl1-Bid inh, Bim-Mcl-1)
C=CCn1c(=O)[nH]c2nc3cc(N=CN(C)C)c(C)cc3nc2c1=O	MCL1 BIM primary active, BCLXL inh active, GLD-1 RNA inh 181 (no result: Bim-Mcl-1) | BCLXL inh confirm 186 | MCL1 inh confirm active
COc1cc(/C=N/NC(=O)c2cc(-c3ccccc3Cl)nc3ccccc23)cc(OC)c1O	none (no result: Mcl1 Noxa PPI, Mcl1-Bid inh, Bim-Mcl-1)
CN(C)c1ccc(S(=O)(=O)c2ccc(Cl)cc2)cc1	none
O=C(N/N=C/c1ccoc1)c1cc(O)cc(O)c1	MCL1 BIM primary 43 (no result: Mcl1 Noxa PPI, Mcl1-Bid inh, Bim-Mcl-1) | BCLXL inh confirm inactive | MCL1 inh confirm 56
O=C1c2cccc(O)c2C(=O)c2c(O)cccc21	MCL1 BIM primary 158, BCLXL inh 119, GLD-1 RNA inh 92 | BCLXL inh confirm 81 | MCL1 inh confirm 97
Cc1ccc(N2C(=O)[C@@H]3[C@H](C2=O)C2c4ccccc4C=CN2[C@@H]3C(=O)c2ccco2)cc1 (stereo partly specified)	none (no result: MCL1 BIM primary, BCLXL inh, GLD-1 RNA inh)
CCCn1c(N)c(C(=O)CSc2nncs2)c(=O)[nH]c1=O	none (no result: Mcl1 Noxa PPI, Mcl1-Bid inh, Bim-Mcl-1)
